Anthrax LF prot – blocks Bacillus anthracis lethal factor protease. inhibition, % at 10 µM. actives 0.12% (n = 360,000). P15917. multiplex microsphere protease cleavage assay, LF; note: plate controls were buffer without enzyme for full effect and enzyme alone for no effect
Bead autofluor – flagged as autofluorescent in microsphere protease counterscreen. compound autofluorescence counterscreen, microsphere flow cytometry; active compounds read high. fluorescence intensity (no concentration beside the values). actives 3.1% (n = 360,000); in the data active = fluorescence intensity above about 16000; inconclusive = no clear call, values can overlap the other calls
FBA Mtb inh – inhibits M. tuberculosis FBA enzyme. P9WQA3. purified M. tuberculosis FBA, fluorescence read-out. inhibition, % at 1 µM. actives 2.3% (n = 360,000). AID 588726; in the data active = inhibition above about 27%;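 note: 0% = vehicle and 100% = reference inhibitor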
Target sequence (P9WQA3 whole entry, looked up): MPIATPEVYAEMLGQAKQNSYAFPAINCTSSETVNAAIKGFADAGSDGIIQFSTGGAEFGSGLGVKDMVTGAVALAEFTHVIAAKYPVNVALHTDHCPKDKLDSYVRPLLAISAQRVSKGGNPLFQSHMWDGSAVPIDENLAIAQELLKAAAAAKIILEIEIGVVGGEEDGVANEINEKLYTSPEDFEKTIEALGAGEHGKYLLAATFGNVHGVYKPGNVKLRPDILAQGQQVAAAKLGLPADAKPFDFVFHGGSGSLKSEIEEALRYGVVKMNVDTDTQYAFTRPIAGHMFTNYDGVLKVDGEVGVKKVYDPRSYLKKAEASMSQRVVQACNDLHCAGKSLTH
BoNT F protease – BoNT F light chain protease inhibition; Multiplex microsphere protease cleavage assay, flow cytometry; inhibition, % at 10 µM; actives 0.22% (n = 360,000); AID 588497; in the data active = inhibition above about 35%, passing the limit was not always enough; inconclusive = no clear call, values can overlap the other calls; note: plate controls were buffer without enzyme for full effect and enzyme alone for no effect
BoNT-A LC inh2 – blocks Botulinum neurotoxin A light chain protease. actives 0.17% (n = 360,000). multiplex microsphere protease substrate cleavage, flow cytometry. inhibition, % at 10 µM. AID 588499; note: plate controls were buffer without enzyme for full effect and enzyme alone for no effect
GDH-TPI inh – counter-screen for M. tuberculosis FBA inhibitors: GDH-TPI coupled enzymes; GDH-TPI coupled enzyme counterscreen, NADH absorbance; inhibition, % at 4.8 µM; actives 1.2% (n = 360,000); AID 588335; in the data active = inhibition above about 30%;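 note: 0% = DMSO wells and 100% = wells lacking the enzyme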
* marks the source's active call; other numbers are inactive results. Only some compounds are listed: those with a hit (about 6.7% of all), similar ones and a draw of the others. Cut-off read from the data, not from the text of the source, unless noted: active = inhibition above about 30%; inconclusive = no clear call, values can overlap the other calls; inactive = below that.

Cc1ccc(NC(=O)c2ccc(-n3cccn3)c([N+](=O)[O-])c2)cc1 was read as Anthrax LF prot -0.6, Bead autofluor 16419*, FBA Mtb inh 1.1, BoNT F protease -0.7, BoNT-A LC inh2 -0.5 and GDH-TPI inh 11.7.
Screening CCOC(=O)C(=O)/C(C#N)=C/Nc1ccccc1 returned Anthrax LF prot -0.8, Bead autofluor 2936, FBA Mtb inh -1.1, BoNT F protease -0.7, BoNT-A LC inh2 -0.5 and GDH-TPI inh 4.3.
O=C(c1cc(-c2ccccc2)nc2ccccc12)N1N=C(C(F)F)CC1(O)C(F)F (stereo not drawn) was read as Anthrax LF prot -3.3, Bead autofluor 26128*, FBA Mtb inh -0.9, BoNT F protease -11.1, BoNT-A LC inh2 -7.3 and GDH-TPI inh 9.9.
N#CC(C#N)=C1CCCc2sccc21 was read as Anthrax LF prot -1.4, Bead autofluor 4121, FBA Mtb inh 10.1, BoNT F protease 1.3, BoNT-A LC inh2 0.4 and GDH-TPI inh 32.6*.
O=C1N/C(=N/O)S/C1=C/c1cccnc1 was read as Anthrax LF prot -1.7, Bead autofluor 2373, FBA Mtb inh 2.7, BoNT F protease -0.2, BoNT-A LC inh2 -0.1 and GDH-TPI inh 10.7.
For CC(C)N(Cc1ccccc1)S(=O)(=O)c1ccc(F)cc1 the results were Anthrax LF prot 4.3, Bead autofluor 3816, FBA Mtb inh 0.4, BoNT F protease 7.6, BoNT-A LC inh2 1.7 and GDH-TPI inh -1.7.
COc1ccc(CC(=O)N/N=C/c2ccc(-c3cccc(C(=O)O)c3)o2)cc1OC was read as Anthrax LF prot -5.0, Bead autofluor 5037, FBA Mtb inh 5.4, BoNT F protease -8.3, BoNT-A LC inh2 -0.4 and GDH-TPI inh 74.7*.
Screening COc1cccc(N2C(=O)NC(=O)C3(Cc4cc(C)ccc4N(C)C3)C2=O)c1 (stereo not drawn) returned Anthrax LF prot -1.1, Bead autofluor 2993, FBA Mtb inh -2.0, BoNT F protease -8.3, BoNT-A LC inh2 -0.2 and GDH-TPI inh 2.9.
Screening COc1cccc(Oc2ccc(OC)cc2C(=O)O)c1 returned Anthrax LF prot 2.5, Bead autofluor 4341, FBA Mtb inh -1.2, BoNT F protease inconclusive, BoNT-A LC inh2 -1.5 and GDH-TPI inh -0.7.
COc1cc(NC(=O)CCCOc2ccc(Cl)cc2Cl)c(C(=O)O)cc1OC was read as Anthrax LF prot 2.4, Bead autofluor 4535, FBA Mtb inh 0.6, BoNT F protease 1.3, BoNT-A LC inh2 -0.3 and GDH-TPI inh 13.0.
Screening O=C(O)CCC(=O)N1CCc2cc(S(=O)(=O)NC3CCCc4ccccc43)ccc21 (stereo not drawn) returned Anthrax LF prot 0.5, Bead autofluor 11993, FBA Mtb inh -1.9, BoNT F protease 6.1, BoNT-A LC inh2 0.0 and GDH-TPI inh 3.8.
For Cc1ccc(-c2nc(N/N=C/c3ccccc3[N+](=O)[O-])c3ccccc3n2)cc1 the results were Anthrax LF prot 0.3, Bead autofluor 16971*, FBA Mtb inh -0.2, BoNT F protease 1.8, BoNT-A LC inh2 -2.3 and GDH-TPI inh 7.0.
`Cc1nc(Nc2ccc(S(N)(=O)=O)cc2)sc1C(=O)Nc1ccccc1` gave Anthrax LF prot -2.1, Bead autofluor 4141, FBA Mtb inh 0.2, BoNT F protease -4.5, BoNT-A LC inh2 -0.6 and GDH-TPI inh 34.9*.
CCCS(=O)(=O)N1CCCC(c2nc(-c3ccc(OC)cc3)no2)C1 (stereo not drawn) was read as Anthrax LF prot -2.4, Bead autofluor 11093, FBA Mtb inh 0.1, BoNT F protease -5.3, BoNT-A LC inh2 -0.9 and GDH-TPI inh -4.1.
`O=C(CNC(=O)c1ccc(Br)cc1)NCCc1nc2ccccc2[nH]1` gave Anthrax LF prot -0.3, Bead autofluor 19972*, FBA Mtb inh 0.8, BoNT F protease -1.9, BoNT-A LC inh2 -1.3 and GDH-TPI inh -2.5.
Screening COc1cc2c(c(OC)c1OC)C(=O)C(=Cc1ccccc1)O2 returned Anthrax LF prot -1.1, Bead autofluor 3898, FBA Mtb inh -0.9, BoNT F protease -4.5, BoNT-A LC inh2 0.5 and GDH-TPI inh 35.8*.
Screening O=C(c1ccc(F)cc1)N1CCC(N2CCCCCC2)CC1 returned Anthrax LF prot -3.0, Bead autofluor 16826*, FBA Mtb inh -1.8, BoNT F protease -3.5, BoNT-A LC inh2 -0.3 and GDH-TPI inh 13.3.
For Nc1ncnc2sc3c(c12)CCNC3 the results were Anthrax LF prot -10.4, Bead autofluor 3156, FBA Mtb inh 2.3, BoNT F protease -3.0, BoNT-A LC inh2 -2.3 and GDH-TPI inh 1.4.
O=C(CC(c1ccccc1)c1cc(Br)ccc1O)N1CCCCC1 (stereo not drawn) was read as Anthrax LF prot -7.0, Bead autofluor 4300, FBA Mtb inh -1.1, BoNT F protease 1.0, BoNT-A LC inh2 -0.7 and GDH-TPI inh 7.2.
For COCC(C)NS(=O)(=O)c1ccc(OC)cc1 (stereo not drawn) the results were Anthrax LF prot -1.1, Bead autofluor 19695*, FBA Mtb inh 0.5, BoNT F protease 11.4, BoNT-A LC inh2 6.3 and GDH-TPI inh 0.0.
Screening COc1ccccc1-n1c(-c2ccoc2)nc2ccccc2c1=O returned Anthrax LF prot -3.3, Bead autofluor 2217, FBA Mtb inh 0.2, BoNT F protease -10.4, BoNT-A LC inh2 -0.4 and GDH-TPI inh 26.1.
Screening Cc1ccc(N2CC(C(=O)NC3=NCCS3)CC2=O)cc1C (stereo not drawn) returned Anthrax LF prot 4.3, Bead autofluor 5167, FBA Mtb inh 0.3, BoNT F protease 15.2, BoNT-A LC inh2 0.1 and GDH-TPI inh 4.0.
For Cc1csc(CN(C)C(=O)C2CCC(=O)N(Cc3ccc(Cl)cc3)C2)n1 (stereo not drawn) the results were Anthrax LF prot 1.8, Bead autofluor 4776, FBA Mtb inh -2.5, BoNT F protease -1.2, BoNT-A LC inh2 1.0 and GDH-TPI inh 5.0.
`CS(=O)(=O)c1nc(-c2ccc(F)cc2)cc(C(F)(F)F)n1` gave Anthrax LF prot 1.4, Bead autofluor 2072, FBA Mtb inh 14.4, BoNT F protease -1.9, BoNT-A LC inh2 -0.1 and GDH-TPI inh 7.4.
CC1(C)OC(=O)C(=CNc2ccccc2)C(=O)O1 was read as Anthrax LF prot 2.8, Bead autofluor 18882*, FBA Mtb inh -4.5, BoNT F protease 4.4, BoNT-A LC inh2 6.4 and GDH-TPI inh 16.9.
`COc1cc(N/C=C(\C(C)=O)c2ccccc2)cc(OC)c1` gave Anthrax LF prot -3.3, Bead autofluor 2541, FBA Mtb inh -3.0, BoNT F protease 14.4, BoNT-A LC inh2 0.0 and GDH-TPI inh 43.7*.
Screening Cn1c(SCc2cccc(Cl)c2)nc(C(F)(F)F)cc1=O returned Anthrax LF prot -5.7, Bead autofluor 18749*, FBA Mtb inh 0.4, BoNT F protease 2.7, BoNT-A LC inh2 2.1 and GDH-TPI inh -3.5.

Screens from PubChem BioAssay.
